# Assay outcomes as filed in PubChem.
# NR1D1 modulator: modulates human Rev-erb alpha binding to DNA; P20393; Rev-erbα–FITC-DNA binding, fluorescence polarization, 90 min; activity, % at 10 µM; hit rate 0.79% among 370,000; AID 1259318;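 active = activity above about 14%, limit read from the data; passing the limit was not always enough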;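 also: 0% = DMSO wells with 35 nM protein and 100% = DMSO wells with 750 nM protein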
# Target sequence (P20393 whole entry, looked up): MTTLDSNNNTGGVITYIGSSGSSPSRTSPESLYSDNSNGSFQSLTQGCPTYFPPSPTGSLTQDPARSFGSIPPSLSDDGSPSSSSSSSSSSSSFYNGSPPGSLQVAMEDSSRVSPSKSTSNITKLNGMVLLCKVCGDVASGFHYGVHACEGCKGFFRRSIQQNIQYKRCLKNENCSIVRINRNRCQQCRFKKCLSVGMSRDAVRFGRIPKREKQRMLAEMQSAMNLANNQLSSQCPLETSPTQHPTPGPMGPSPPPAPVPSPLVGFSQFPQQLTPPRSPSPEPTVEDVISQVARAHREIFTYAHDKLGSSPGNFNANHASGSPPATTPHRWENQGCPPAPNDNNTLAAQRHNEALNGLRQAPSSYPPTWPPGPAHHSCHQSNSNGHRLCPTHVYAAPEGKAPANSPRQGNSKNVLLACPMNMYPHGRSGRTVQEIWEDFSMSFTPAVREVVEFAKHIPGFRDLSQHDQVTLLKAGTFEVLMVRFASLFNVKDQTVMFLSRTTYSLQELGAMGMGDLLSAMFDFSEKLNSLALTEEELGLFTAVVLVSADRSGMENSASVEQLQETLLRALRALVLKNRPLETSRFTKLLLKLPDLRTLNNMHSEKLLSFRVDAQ
# DAX1 inh-1: NR0B1 (DAX1) inhibition; AID 504766; hit rate 0.99% among 340,000; inhibition, % at 6.75 µM; HEK293 Gal4-DAX1 luciferase reporter, luminescence; P51843;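 active = inhibition above the mean over all tested compounds plus 3 SD, cut at about 4.2% in these data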;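 also: 0% = DAX1-transfected cells with DMSO and 100% = empty-vector control cells with DMSO; inhibition shows as a rise in luminescence from relieved DAX1 repression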
# hcDAF-12 act: activates DAF-12 receptor from parasite H. contortus | HEK293 hcDAF-12 lit1-tk-luc reporter, luminescence; 0% DMSO, 100% Δ7-dafachronic acid | hit rate 1.4% among 370,000 | activation, % at 6.8 µM;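 active = activation above the mean of all tested compounds plus 3 SD, cut at about 5.5% in these data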;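 also: 100% = response to 3 µM Δ7-dafachronic acid high control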
# hgDAF12 agonist: hgDAF-12 agonism, primary luciferase screen. HEK293 GAL4-hgDAF12 UAS-luciferase reporter, agonist luminescence; normalized to butyrate control. AID 687014. activation, % at 6.8 µM. hit rate 1.8% among 370,000;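 active = activation above a cutoff set at the mean of all screened compounds plus 3 SD, cut at about 10% in these data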;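 also: 0% = DMSO wells and 100% = sodium butyrate wells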
# DAX1 inh-2: inhibitors of DAX1 repression of SF-1 activated StAR promoter; HEK293T StAR-luciferase reporter, SF-1/DAX-1 repression relief; inhibition, % at 6.8 µM; hit rate 1.1% among 370,000;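 active = inhibition above the mean over all tested compounds plus 3 SD, cut at about 3.6% in these data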;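 also: 0% = DAX-1 cells with DMSO and 100% = cells lacking DAX-1 with DMSO; higher inhibition means more luminescence from relief of DAX-1 repression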
# ssDAF-12 act: S. stercoralis DAF-12 activation, primary screen; activation, % at 6.8 µM; HEK293 ssDAF-12/GRIP1 lit1-tk-luc reporter, luminescence; % of 3 µM dafachronic acid response; hit rate 1% among 370,000;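 active = activation above the mean over all tested compounds plus 3 SD, cut at about 0.9% in these data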;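 also: 0% = DMSO-only wells and 100% = 3 µM delta7-dafachronic acid wells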
# NR1D1 mod conf: confirmation of modulators of human Rev-erb alpha DNA binding; AID 1259319; activation, % at 25 µM; Rev-erb alpha FITC-DNA binding, fluorescence polarization, 90 min; shares compounds with NR1D1 modulator; hit rate 61% among 3,000;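 active = activation at or above a set limit, or at least 3 SD above the negative control mean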;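 also: 0% = 35 nM protein with DMSO and 100% = 750 nM protein high control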
# RORg counter: RORgamma DNA-binding activity, dose-response counter-screen; shares compounds with NR1D1 modulator; purified RORgamma protein-FITC-DNA binding, fluorescence polarization; IC50, µM; hit rate 8% among 910;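 active = Compounds whose fitted half-maximal concentration for disrupting protein-DNA binding is below 10 micromolar; the record names Rev-erb in its text, so the target is in doubt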
# * marks the source's active call; other numbers are inactive results; i = inactive; · = no result shown. Shown are actives, neighbours in structure and some others; about 4.8% of the full set was active somewhere.
SMILES,NR1D1 modulator,DAX1 inh-1,hcDAF-12 act,hgDAF12 agonist,DAX1 inh-2,ssDAF-12 act,NR1D1 mod conf,others
COc1ccc(CC2(CO)CCN(Cc3ccncc3)CC2)cc1,2,-1,-1,-2,-1,-2,·,
CC(C)(C)S(=O)N1C[C@@H]2CC(=O)C(c3ccccc3)=C2[C@H]1CCO (stereo partly drawn),1,·,0,-2,-1,-1,·,
Cn1c(/C(C#N)=C(\O)COc2ccc3ccccc3c2)nc2ccccc21,23*,0,1,1,0,0,9,
COC(=O)c1cc2c(c3c4cc(F)ccc4n(S(=O)(=O)c4ccccc4)c13)C(=O)N(C)C2,1,·,0,0,0,-1,·,
Cc1cccnc1Nc1nc(-c2ccc(O)cc2O)cs1,-2,0,1,1,0,0,·,
CC(=O)c1ccc(NC(=O)c2cccc(S(=O)(=O)N3CCN(C)CC3)c2)cc1,0,0,0,4,1,-1,·,
COc1ccc(-c2cc(C(F)(F)F)n3nc(C(=O)Nc4cc(C)on4)cc3n2)cc1OC,34*,0,-2,-1,-1,-2,26*,
CCC(=O)c1ccc(OCC(=O)Nc2ccccc2C(=O)NC2CC2)cc1,22*,0,0,-1,0,-1,96*,RORg counter=i
CC(=O)c1sc(NC(=O)CCCOc2ccc(Cl)cc2)nc1C,15*,-2,-1,1,0,-2,12,
O=C(NCCC(=O)N1CCCCCCC1)c1ccc(Br)cc1,-1,0,0,-2,1,-1,·,
CC(=O)N1CCc2cc(S(=O)(=O)NC3CCN(C(=O)OCc4ccccc4)CC3)ccc21,4,·,-6,-6,-4,-2,·,
CCOC(=O)c1c(C)c(C#N)c2c3ccccc3ccn12,58*,0,-1,1,0,-1,17*,
Cc1ccccc1S(=O)(=O)N1CCCc2nc(C)c(C)cc21,0,·,-2,1,0,-1,·,
COc1cccc2c1C(=O)c1c(O)c3c(c(O)c1C2=O)C[C@@](O)(C(=O)CO)C[C@@H]3O[C@H]1C[C@H](N)[C@@H](O)[C@H](C)O1,-12,-2,·,·,·,·,·,
COc1cc(SC)ccc1C(=O)Nc1ccc(S(=O)(=O)N2CCCC2)cc1,57*,0,-2,2,1,-1,30*,
COc1ccc2cc(C(=O)N/N=C/c3sc4ccccc4c3O)ccc2c1,28*,0,3,3,0,-1,27*,
Cc1ccccc1OCC(=O)Nc1cccc2nsnc12,105*,-1,4,2,0,0,55*,RORg counter=i
CCOC(=O)N1CCN(C(=O)C[C@@H]2C(=O)N3CCCC4=C3[C@@]2(C(=O)OCC)CCC4)CC1,6,·,0,1,0,-1,·,
COc1ccc(C(=O)c2[nH]c(N)c(C(=O)c3ccccc3)c2-c2ccc(OC)c(OC)c2)cc1,0,·,0,-2,·,-2,·,
CC(=O)c1sc(NC(=O)COc2ccc(Br)cc2)nc1C,43*,1,-2,3,0,-1,49*,RORg counter=>40
COc1ccccc1NC(=O)CCNC(=O)c1ccc(C)cc1,2,0,-2,1,0,-1,·,
CCCCn1c(=O)[nH]c(=O)c2c1nc(-c1cc(Cl)c(OC)c(OC)c1)n2C,15*,0,1,0,0,-1,3,
Cc1nc(SCc2nc3ccc(C(=O)c4ccccc4)cc3[nH]2)c2oc3ccccc3c2n1,63*,2,-2,1,-1,-1,76*,
COc1ccc(N/C=C(\C=C\C#N)S(=O)(=O)c2ccccc2)cc1,22*,0,0,0,0,-1,3,
CCc1ccc(-n2ncc(Cl)c(Oc3ccc(OC)cc3)c2=O)cc1,1,·,-1,0,·,-2,·,
SMILES,NR1D1 modulator,DAX1 inh-1,hcDAF-12 act,hgDAF12 agonist,DAX1 inh-2,ssDAF-12 act,NR1D1 mod conf,others
COc1cc(Cl)ccc1OCc1cc(C(=O)N(C)Cc2nnc(C)o2)no1,-3,0,2,3,2,0,·,
O=C(O)Cc1cn(-c2ccccc2)nc1-c1ccccc1,-1,1,0,-2,1,-2,·,
COc1ccc(NC(=O)NNC(=O)c2cc3ccccc3cc2O)cc1,46*,1,3,-1,0,-1,30*,RORg counter=>40
C#CCN1CC(N(C)CCOC(=O)c2cc(C)cc(C)c2)CS1(=O)=O (stereo not drawn),0,·,-3,-4,1,-1,·,
COC(=O)Cc1nnn2c1[C@@H](C)[C@@H](c1ccccc1Br)OC[C@@H]2c1ccccc1,4,·,-1,0,-1,-1,·,
CCOC(=O)[C@]12CCCC=C1N(Cc1ccc(OC)cc1)C(=O)[C@@H]2CC(=O)NCC12CC3CC(CC(C3)C1)C2,-1,·,-3,0,-2,-1,·,
COc1ccc(NC(=O)c2sc3ncnc(N4CCN(c5ccccn5)CC4)c3c2C)cc1Cl,28*,1,3,3,3,-2,20*,
COc1ccc(C(=O)Nc2ccc(NC(=O)c3cc(OC)c(OC)c(OC)c3)cn2)cc1,20*,-2,-3,-4,0,-2,2,
CCn1c(=O)c(C(=O)Nc2ccccc2S(N)(=O)=O)c(O)c2ccccc21,20*,1,-1,3,2,0,17,
C[C@@H]1NS(=O)(=O)c2ccc(F)cc2O[C@@H]1c1ccccc1,0,·,1,0,0,-2,·,
COc1cc2oc(=O)cc(-c3ccc(-c4ccc(C)cc4)cc3)c2c(OC)c1OC,7,0,-1,0,-1,-2,·,
Cc1ccc(Cl)cc1N1CCN(Cc2nc3c(c(=O)[nH]c(=O)n3C)n2Cc2ccccc2F)CC1,29*,2,-3,-1,1,-1,19*,
Cc1c(C(=O)Nc2ccncc2)sc2nc(-c3ccc(F)cc3)cn12,39*,-3,-4,-1,-3,-1,38*,RORg counter=>40
COc1ccccc1C(=O)Nc1ccc2oc(-c3ccc(F)cc3)nc2c1,36*,1,0,-1,0,-1,33*,RORg counter=i
O=C(Nc1cc(Cl)cc(Cl)c1)c1cnn2cccnc12,-9,0,0,-1,0,-1,·,
NC(=O)c1ncn([C@@H]2O[C@H](C(=O)N[C@H](Cc3ccccc3)C(=O)N3CCN(CC(=O)Nc4ccccn4)CC3)[C@@H](O)[C@H]2O)n1,-3,·,0,2,0,-1,·,
